# Compound activity as filed in PubChem BioAssay.
# SMN2 splice up – SMN2 splice variant enhancement. HEK293 SMN2-luciferase splicing reporter, luminescence, 30-36 h. Potency, µM (highest dose often 46.1 µM), for the others: at the top dose activity change, positive = activation, usual class: activators. hit rate 2.8% among 210,000; also: % of control where 0% means no effect; nearly all actives have a fitted effect of over 55% in size
#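 qHTS luciferase splicing reporter: luminescence rises when SMN2 exon 7 is included in transfected HEK293 cells. Compound exposure lasted 30-36 h at 37C, with 4.5 mM final sodium butyrate as control, followed by a ONE-Glo read.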
# ELG1 genotox – inducers of genotoxicity in HEK293T ELG1-luciferase cells. HEK293T ELG1-luciferase reporter, luminescence, 16 h. Potency, µM (top dose mostly 46 µM), for inactives: at the highest dose activity change, positive = activation, usual class: activators. hit rate 1.3% among 330,000. AID 504466; also: % of control where 0% means no effect; nearly all actives have a fitted effect of over 60% in size
#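 After overnight (16 hr) compound treatment at 37 °C, ELG1-luciferase HEK293T cells were lysed with ONE-Glo; luminescence quantified 30 min later at room temperature.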
# NPC1 promoter act – activates the NPC1 promoter. Huh7 NPC1 promoter luciferase reporter, 24 h. Potency, µM (titrated, usually from 9.22 µM), inactives show at the highest dose activation, actives largely listed as activators. hit rate 2.4% among 320,000; also: % of control where 0% means no effect; nearly all actives have a fitted effect of over 60% in size
#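 In 1536-well qHTS, Huh7 cells harboring an NPC1 promoter–luciferase construct received compound for 24 h; activation was quantified by luminescence following luciferase reagent addition.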
# Rab9 promoter act – activates the Rab9 promoter; Huh7 Rab9 promoter-luciferase reporter, luminescence, 24 h; Potency, µM (series often up to 9.22 µM), without a hit: at the highest dose activation, negative = inhibition, usual class: activators; AID 485297; hit rate 2.8% among 320,000; also: % of control where 0% means no effect; nearly all actives have a fitted effect of over 60% in size
#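 Stable Rab9-luc Huh7, 1500 cells/well, 2 h settle; cmpd in DMSO, 24 h, 37 °C/5% CO2; luciferase reagent 10 min RT; luminescence.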
# ELG1 DNA repair – ELG1-dependent DNA repair inhibition | hit rate 2.3% among 330,000 | HEK293T ELG1-luciferase reporter, luminescence, 16 h; DNA damage induced by 5-fluorouridine | Potency, µM (titrated, usually from 46.1 µM), without a hit: at the top dose activity change, negative = inhibition, usual class: inhibitors; also: % is scaled to controls: 0 for no effect and ±100 for the full control effect; nearly all actives have a fitted effect of over 55% in size
#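 DMSO vehicle served as the neutral condition. Each well held 2,000 cells given 5-fluorouridine plus compound; after 16 hr at 37 °C/5% CO2, ONE-Glo was added and luciferase measured 30 min later.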
# FLuc counter – firefly luciferase modulation, counter-screen for miR-21 project. Potency, µM (top dose mostly 57.5 µM), for inactives: at the highest dose activity change, negative = inhibition, hits mostly inhibitors. hit rate 6.9% among 360,000. purified FLuc, Km substrates, luminescence inhibition. P08659;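 also: plate controls were vehicle for no effect and reference inhibitor for full effect; nearly all actives have a fitted effect of over 55% in size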
#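 Biochemical qHTS of compounds, final roughly 60 µM downward over six points, against 10 nM purified firefly luciferase using Km concentrations of substrates (10 uM D-luciferin, 10 uM ATP) in Tris acetate pH 7.5 buffer; luminescence output.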
# ELG1 FLuc counter – luciferase inhibition in cell-free luciferin readout for ELG1 hits; Potency, µM (top dose mostly 46.1 µM), for inactives: at the top dose activity change, negative = inhibition, hits mostly inhibitors; hit rate 3% among 350; shares compounds with ELG1 DNA repair; AID 624247; cell-free firefly luciferase luminescence counter-screen, ViewLux; also: % is scaled to controls: 0 for no effect and ±100 for the full control effect
# ELG1-Luc inh – human ELG1 repair inhibition, luciferase-tagged ELG1 confirmation; hit rate 68% among 670; Potency, µM (series often up to 46.1 µM), for the others: at the top dose activity change, negative = inhibition, actives largely listed as inhibitors; HEK293T ELG1-luciferase levels, luminescence; cells co-treated with 5-fluorouridine; shares compounds with ELG1 DNA repair; AID 624248; also: % is scaled to controls: 0 for no effect and ±100 for the full control effect; nearly all actives have a fitted effect of over 55% in size
# Target sequence (Q96QE3 whole entry, looked up): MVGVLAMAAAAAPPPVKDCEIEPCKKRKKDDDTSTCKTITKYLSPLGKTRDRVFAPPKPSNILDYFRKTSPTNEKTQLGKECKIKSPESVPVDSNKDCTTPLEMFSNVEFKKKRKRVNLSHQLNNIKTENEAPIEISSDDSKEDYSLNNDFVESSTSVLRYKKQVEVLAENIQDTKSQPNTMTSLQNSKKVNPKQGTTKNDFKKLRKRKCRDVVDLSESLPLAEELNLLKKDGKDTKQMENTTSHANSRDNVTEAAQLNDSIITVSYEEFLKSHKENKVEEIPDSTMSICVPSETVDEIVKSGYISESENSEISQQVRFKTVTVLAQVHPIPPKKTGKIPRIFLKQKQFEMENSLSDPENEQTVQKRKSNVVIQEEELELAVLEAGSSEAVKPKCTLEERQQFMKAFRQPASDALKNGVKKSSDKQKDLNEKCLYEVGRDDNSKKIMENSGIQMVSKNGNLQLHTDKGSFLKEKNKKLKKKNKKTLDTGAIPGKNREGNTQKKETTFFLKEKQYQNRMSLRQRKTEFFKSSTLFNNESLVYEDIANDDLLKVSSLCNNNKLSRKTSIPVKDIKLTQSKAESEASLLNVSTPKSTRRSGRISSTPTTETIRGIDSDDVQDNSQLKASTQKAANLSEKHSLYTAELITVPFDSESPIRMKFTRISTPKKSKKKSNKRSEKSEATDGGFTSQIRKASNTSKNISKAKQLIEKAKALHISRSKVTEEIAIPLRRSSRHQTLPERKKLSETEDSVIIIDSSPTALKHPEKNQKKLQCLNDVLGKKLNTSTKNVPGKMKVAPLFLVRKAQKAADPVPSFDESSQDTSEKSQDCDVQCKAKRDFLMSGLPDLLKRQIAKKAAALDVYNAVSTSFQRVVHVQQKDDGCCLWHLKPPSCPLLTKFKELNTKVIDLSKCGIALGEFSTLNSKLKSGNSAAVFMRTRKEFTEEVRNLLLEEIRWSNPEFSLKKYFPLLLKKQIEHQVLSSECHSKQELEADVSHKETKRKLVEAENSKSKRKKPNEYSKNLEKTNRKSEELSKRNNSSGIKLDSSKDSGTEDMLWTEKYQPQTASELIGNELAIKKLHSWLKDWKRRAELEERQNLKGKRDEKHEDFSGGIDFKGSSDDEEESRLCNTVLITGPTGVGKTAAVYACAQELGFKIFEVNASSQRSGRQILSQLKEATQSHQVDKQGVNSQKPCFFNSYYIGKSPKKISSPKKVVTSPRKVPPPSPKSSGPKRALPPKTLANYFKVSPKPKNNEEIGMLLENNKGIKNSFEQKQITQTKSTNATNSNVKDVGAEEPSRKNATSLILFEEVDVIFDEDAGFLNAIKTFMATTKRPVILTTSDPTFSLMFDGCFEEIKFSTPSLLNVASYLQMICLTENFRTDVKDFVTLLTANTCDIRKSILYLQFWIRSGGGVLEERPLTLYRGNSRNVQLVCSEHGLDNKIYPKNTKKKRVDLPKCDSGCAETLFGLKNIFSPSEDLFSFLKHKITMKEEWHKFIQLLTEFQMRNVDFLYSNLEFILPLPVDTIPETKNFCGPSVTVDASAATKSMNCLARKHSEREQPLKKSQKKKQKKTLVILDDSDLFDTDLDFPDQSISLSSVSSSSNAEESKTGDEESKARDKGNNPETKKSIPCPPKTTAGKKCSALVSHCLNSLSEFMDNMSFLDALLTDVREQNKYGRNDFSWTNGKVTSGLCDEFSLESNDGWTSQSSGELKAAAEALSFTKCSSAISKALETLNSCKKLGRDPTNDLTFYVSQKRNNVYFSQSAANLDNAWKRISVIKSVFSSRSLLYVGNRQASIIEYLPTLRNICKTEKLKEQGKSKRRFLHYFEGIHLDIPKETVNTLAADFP
# ELG1-Luc MMS – MMS-stimulated human ELG1 repair inhibition, confirmed. shares compounds with ELG1 DNA repair. HEK293T luciferase-tagged ELG1 level, MMS stimulated. Potency, µM (series often up to 46.1 µM), without a hit: top-dose activity change, negative = inhibition, actives largely listed as inhibitors. hit rate 53% among 670. AID 624249; also: % is scaled to controls: 0 for no effect and ±100 for the full control effect; nearly all actives have a fitted effect of over 60% in size
# ELG1 5-FU – confirmation of ELG1 repair inhibitors: viability with 5FU; shares compounds with ELG1 DNA repair; cell viability with 5-FU, ELG1-dependent repair; Potency, µM (series often up to 46.1 µM), without a hit: at the top dose activity change, negative = viability loss, actives largely listed as cytotoxic; 670 tested, under 10 active; AID 624250;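 also: ELG1-luc HEK293T cells cotreated with 5-fluorouridine at 10 µM final; viability measured 16 h after compound addition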
# ELG1 MMS viab – confirmation of ELG1 repair inhibitors: viability with MMS. shares compounds with ELG1 DNA repair. hit rate 33% among 670. Cell viability with MMS, ELG1-dependent DNA repair. Potency, µM (top dose mostly 46.1 µM), for inactives: at the highest dose activity change, negative = viability loss, usual class: cytotoxic;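 also: ELG1-luc HEK293T cells co-treated with 10 µM MMS; viability read 16 h after compound addition; % is scaled to controls: 0 for no effect and ±100 for the full control effect; nearly all actives have a fitted effect of over 60% in size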
# Cell viab unstim – counter-screen for ELG1 repair inhibitors: unstimulated cell viability. shares compounds with ELG1 DNA repair. cell viability counter-screen, unstimulated, luminescence. Potency, µM (highest dose often 45.9 µM), without a hit: at the top dose activity change, negative = loss of viability, actives largely listed as cytotoxic. hit rate 8% among 900. AID 624252;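 also: compound exposure lasted 16 hours before reading; % is scaled to controls: 0 for no effect and ±100 for the full control effect; nearly all actives have a fitted effect of over 55% in size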
# FLuc enzyme – firefly luciferase inhibition counter-screen. shares compounds with ELG1 DNA repair. hit rate 10% among 350. Potency, µM (series often up to 57.5 µM), inactives show top-dose activity, negative = inhibition, actives largely listed as inhibitors. purified firefly luciferase, luminescence counter-screen; also: % is scaled to controls: 0 for no effect and ±100 for the full control effect
# The depositor's hits bear a star; u = inconclusive; x = not tested or not shown; [ ] = dose if it differs, or a comment. Most compounds without a hit are left out; they make up all but 9.3% or so of the library. Calls follow the shape of the dose curve; as a rule, active = well fitted curve in the direction sought with a large enough effect; inconclusive = small, poorly fitted or top-dose-only effect, or another doubt; inactive = no such curve, though single readings can be large; an effect the other way counts as inactive or inconclusive. Potency is read from the fitted curve at half-maximal effect.
SMILES,SMN2 splice up,ELG1 genotox,NPC1 promoter act,Rab9 promoter act,ELG1 DNA repair,FLuc counter,ELG1-Luc inh,ELG1-Luc MMS,ELG1 5-FU,ELG1 MMS viab,Cell viab unstim,others
O=C(CSc1nnc(-c2cccc(Cl)c2)o1)Nc1ccc2c(c1)OCCO2,11µM*,21µM*,3.5µM*,2.8µM*,u,-5%,x,x,x,x,-1%,
c1ccc(-c2cc3cc4c(cc3cn2)OCO4)cc1,x,u,x,x,u,x,x,x,x,x,u,
COCCCNC(=O)c1ccc2c(c1)N(Cc1ccccc1F)C(=O)c1ccccc1S2=O (stereo unspecified),-3%,x,x,x,x,-3%,x,x,x,x,x,
Fc1ccccc1CNc1ncnc2sccc12,x,-19%,-16%,-28%,2.9µM*,1%,u,4.4µM*,-3%,3.1µM*,u,
C=CCn1c(C)cc(C(=O)COc2ccc(C)nc2[N+](=O)[O-])c1C,-37%,u,-1%,-4%,u,u,x,x,x,x,x,
O=c1oc2ccccc2cc1-c1cn2cc(Cc3ccc(F)cc3)sc2n1,16%,x,x,x,x,3%,x,x,x,x,x,
COc1cc(OC)cc(-c2cc3cc4c(cc3cn2)OCO4)c1,x,4.1µM*,x,x,u,x,x,x,x,x,u,
COc1ccc(NC(=O)Cc2c(C)n(C(=O)c3ccc(Cl)cc3)c3ccc(OC)cc23)cc1,x,2%,0%,-4%,2.6µM*,-1%,18µM*,15%,u,-3%,-3%,ELG1 FLuc counter=22%;FLuc enzyme=2%
O=C(Nc1cccc(-c2nc3ncccc3o2)c1)c1sc2cc(Cl)ccc2c1Cl,-9%,u,5%,16%,u,-12%,x,x,x,x,x,
CCOCCCNc1nc2cc(OC)c(OC)cc2c2nc(-c3ccccc3)nn12,6%,x,x,x,x,3%,x,x,x,x,x,
CCOc1ccc2nc(/N=C/c3c(C)[nH]n(-c4ccccc4)c3=O)sc2c1,22µM*,u,u,u,u,6.7µM*,x,x,x,x,x,
O=C(CSC1=NS(=O)(=O)c2ccccc2N1)Nc1nccs1,x,2%,-2%,-2%,26%,u,x,x,x,x,x,
COc1ccc(OC)c2c1sc(=NC(=O)C1COc3ccccc3O1)n2C (stereo unspecified),x,17%,u,u,u,-18%,x,x,x,x,x,
Cc1ccccc1OCC(=O)Nc1ccc(C)c(S(=O)(=O)N2CCCCCC2)c1,x,u,-2%,-5%,1.3µM*,-1%,28µM*,6.3µM*,u,8.9µM*,-19%,
O=C(CSc1nc2ccc(NC(=O)CSc3nnnn3Cc3ccccc3)cc2s1)Nc1ccccc1,-8%,7%,-1%,-2%,4.6µM*,-1%,u,7.9µM*,-2%,13µM*,u,
COc1ccc(-n2c(COc3ccc(C)cc3)nnc2SCC(N)=O)cc1,3%,1%,-1%,1%,-5%,-1%,x,x,x,x,x,
COc1ccc2cc(C[C@@H]3CC[C@@H](CO)O3)ccc2c1,x,u,x,x,u,x,x,x,x,x,-2%,
Cc1cc(NC(=O)c2cnn3c(C(F)F)cc(C4CC4)nc23)no1,21%,2%,-3%,-9%,-10%,0%,u,-3%,-1%,-6%,-12%,ELG1 FLuc counter=1%;FLuc enzyme=-5%
COc1ccc(CCNc2nc3c(c(=O)n(C)c(=O)n3C)n2C)cc1OC,-16%,-2%,-2%,-1%,-15%,-2%,x,x,x,x,x,
Nc1ncnc2nc(Sc3ccc(Cl)cc3)[nH]c12,-27%,1%,-2%,-4%,3%,-2%,x,x,x,x,x,
COc1ccc(C(CNc2nc(-c3cccnc3)nc3ccccc23)N(C)C)cc1 (stereo unspecified),x,-3%,-3%,0%,-25%,4%,18µM*,u,u,0%,-9%,ELG1 FLuc counter=-2%;FLuc enzyme=-7%
CC1(C)Cc2c(c(N3CCOCC3)nc3snc(Br)c23)CO1,1%,-2%,0%,1%,16µM*,-4%,13µM*,u,u,-2%,-2%,ELG1 FLuc counter=3%;FLuc enzyme=4%
Nc1ccc(/C=C/c2ccc3cccnc3c2)cc1,x,x,x,x,x,x,x,x,x,x,-1%,ELG1 FLuc counter=43%;FLuc enzyme=0.37µM*
CCc1cc(=O)oc2c3c(cc(OCC(=O)NCc4cccnc4)c12)OC(C)(C)CC3,x,-2%,3%,-12%,3.7µM*,u,u,16%,5%,-1%,u,
CC1CCN(C(=O)CSc2nnc3c(n2)[nH]c2ccc(F)cc23)CC1,x,-10%,-4%,-15%,-26%,-1%,x,x,x,x,x,
